In PubChem BioAssay AID1345085 (National Center for Advancing Translational Sciences (NCATS), 2018):
Records with an inconclusive call do not appear. Activity calls are given as the source filed them. The call rests on the fitted dose curve; in most records, active means well fitted cell-killing curve with a large enough effect; inconclusive means small, poorly fitted or top-dose-only effect, or effect the other way; inactive means no such curve, though single readings can be large or run the other way.

System: SKOV3
Assay: Confirmatory qHTS for gynecologic anti-cancer compounds from libraries of approved drugs and bioactive compounds; further: nearly all actives have a fitted effect of over 55% in size
Settings: gynecologic cancer cell panel viability, ATPlite luminescence, 48 h; series mostly up to 57.6 µM
Method in brief: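 Seeding 1,000 cells per well preceded overnight (16 h) attachment, after which 48 h drug treatment across 57.5 uM–0.977 nM (11 points) was applied. Remaining cellular ATP, detected by ATPlite luminescence, defined IC50.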

Structure (SMILES)	outcome
O=C(O)Cc1ccccc1	inactive
CCOc1ccccc1-n1c(C(C)N2CCN(C(=O)COc3ccc(Cl)cc3)CC2)nc2ccccc2c1=O (stereo not given)	inactive
CCC(=O)O[C@H]1CC[C@H]2[C@@H]3CCC4=CC(=O)CC[C@]4(C)[C@H]3CC[C@]12C	inactive
C[C@]12CC[C@H]3[C@@H](CCC4=CC(=O)CC[C@@H]43)[C@@H]1CC[C@@H]2OC(=O)CCc1ccccc1	inactive
C=C(C)[C@H]1Cc2c(ccc3c2O[C@@H]2COc4cc(OC)c(OC)cc4[C@@H]2C3=O)O1	inactive
